biological target: PUM1 PUF domain R5-MRG (Homo sapiens, UniProt Q14671 828-1176, C1007M;Q1011G); assay: yeast three-hybrid, YBZ-1, SC-Leu-His + 0.5 mM 3-AT, 4 days; settings: tags: N-Gal4 AD-HA kept; label: inside an RPR1-promoter hybrid RNA with tandem MS2 sites; ssRNA
Method in brief: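 Repeat regions from input (SC-Leu) and selection (SC-Leu-His + 0.5 mM 3-AT) plates were PCR-amplified and Illumina-sequenced after four days of growth. The cells were strain YBZ-1 with a LexA–MS2 coat fusion and a HIS3 reporter, co-expressing Pumilio-1 PUF domain libraries and matching RNA elements from a centromeric plasmid. The interaction score is the log change in variant frequency from input to selection, taken in log2 with a pseudocount of 1 for absent variants.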

| Sequence | binding signal |
| --- | --- |
| GGCUAGAACUAGUGGAUCCCCCGGCGCCCGGCGGCUCGAGCCCGGGUAAGUGUCAAUAGUCUGCAUGCCGCCGGGCGCCAUGCCUGCAGGUCGACUCUAGAAAACAUG | 0.97 log2 enrichment (interaction score) |
| GGCUAGAACUAGUGGAUCCCCCGGCGCCCGGCGGCUCGAGCCCGGGUAAGUGUAAAUAGUCUGCAUGCCGCCGGGCGCCAUGCCUGCAGGUCGACUCUAGAAAACAUG | 0.66 log2 enrichment (interaction score) |
| GGCUAGAACUAGUGGAUCCCCCGGCGCCCGGCGGCUCGAGCCCGGGUAAGUGUUAAUAGUCUGCAUGCCGCCGGGCGCCAUGCCUGCAGGUCGACUCUAGAAAACAUG | 3.12 log2 enrichment (interaction score) |

Reference: article PMC8384837, “Expanding the binding specificity for RNA recognition by a PUF domain”
